# Results reported in PubChem BioAssay (Tox21).
# Results filed as inconclusive are left out. A number with no mark means an inactive call. Calls of active or inactive are those of the source. Calls come from the whole dose curve; as a rule, active = well fitted cell-killing curve with a large enough effect in the repeat runs; inconclusive = weak or mixed curves, or effect the other way; inactive = flat fitted curve, though single readings scatter.
# Assay: qHTS RealTime-Glo MT Cell Viability Assay in HEK293 cells - 24 hour (AID 1224886); note: nearly all actives have a fitted effect of over 50% in size; for activity change, negative = cytotoxicity: top concentration of the series differs between compounds
# Conditions: RealTime-Glo luminescence; series mostly up to 76.8 µM; activity change, negative = cytotoxicity: at the top concentration
# Excerpt: National Center for Advancing Translational Sciences [NCATS]
# NIH Chemical Genomics Center [NCGC]
# U.S. Environmental Protection Agency [EPA]
# National Institutes of Environmental Health Sciences [NIEHS]
# National Toxicology Program [NTP]
# U.S. Food and Drug Administration [FDA]
# Measure of cell viability is critical in the cell-base assay. Analysis of cell viability is necessary for the characterization of cell responses to cytotoxic drugs and environmental stress. A RealTime-Glo MT Cell Viability Assay to monitor cell viability in real time of continues cell culture during 40 hours of compound treatment was used to screen Tox21 10K library compounds in Hek293 cells. The RealTime-Glo MT Cell Viability Assay is a nonlytic, homogeneous, bioluminescent method to measure cell viability in real time using a simple, plate-based method. The assay involves adding NanoLuc luciferase and a cell-permeant prosubstrate to cells in culture. Viable cells reduce the proprietary prosubstrate to generate a substrate for NanoLuc luciferase. This substrate diffuses from cells into the surrounding culture medium, where it is rapidly used by the NanoLuc Enzyme to produce a luminescent signal. The signal correlates with the number of viable cells, making the assay well suited for cytotoxicity studies.
# Tox21 Assay Protocol Summary:
# The mixture of Hek293 cell suspension and reagents were dispensed at 600cells/6 ul/well in 1536-well tissue culture treated black solid bottom plates using a Multidrop dispenser. After the assay plates were incubated at a 37 C/5% CO2 incubator for 5 hours, 23 nL of compounds dissolved in DMSO, positive and negative controls was transferred to the assay plate by a pintool work station. The plates were incubated at 37 C for 40 hours. The luminescence intensity were measured at 0h, 8h, 16h, 24h, 32h and 40h time points using ViewLux plate reader during compound treatment.
# % is set by controls: 0 for no effect and ±100 for the full control effect; potency is the fitted concentration of half-maximal effect.
Compound,"activity change, negative = cytotoxicity",Potency
C/C=C/C=C/CCCCCCCO,-17.9%,
CC(C)c1nnc2ccc(-c3ocnc3-c3cc(F)ccc3F)cn12,,19.5 µM (active)
O=C(O)c1cccnc1C(=O)O,1.37%,
COc1ccc([C@@H]2Sc3ccccc3NC(=O)[C@@H]2O)cc1,-24.7% [at 35.3 µM],
CC(CCc1ccc2c(c1)OCO2)NN (stereo not given),2.23% [at 35.3 µM],
CC1=C(/C=C/C(C)=C\C=C\C(C)=C\C(=O)O)C(C)(C)CCC1,-8.69%,
NC(=O)Nc1ccc(Cl)c(Cl)c1,-22.8%,
CCC(C(=O)OCCOCCN(CC)CC)c1ccccc1 (stereo not given),7% [at 35.3 µM],
COC(=O)CC(=O)C(C)(C)C,-2.45%,
C[N+](C)(C)CCOC(N)=O,4.77% [at 35.3 µM],
CC(C)CCCCCCOC(=O)CCCCC(=O)OCCCCCCC(C)C,-0.847%,
Cc1cnc(C)c(C)n1,4.46%,
CC(C)CCCC(=O)O,-13.8%,
CCCOc1ccc(S(=O)(=O)N2CCN(CC)CC2)cc1-c1nc2c(CC)n(Cc3ccccn3)nc2c(=O)[nH]1,-20.4%,
O=S1OCCO1,20.3%,
O=S(=O)(c1ccccc1)c1ccc(Cl)cc1,-3.32%,
CO[Si](C)(OC)OC,6.54%,
NC(=O)N(O)[C@@H]1COc2cc(OCc3ccccc3)ccc21,-25%,
O=C(NCCCN1CCOCC1)c1ccc(Cl)cc1,4.89% [at 35.3 µM],
Cc1cc(O)c2c(O)c3c(O)cccc3cc2c1,-21.7% [at 35.3 µM],

Compound,"activity change, negative = cytotoxicity",Potency
Nc1nccs1,-19.5%,
CNC(=O)N(c1ccccc1)c1ccccc1,-0.728%,
COC(=O)c1cc(Cl)ccc1NS(=O)(=O)C(F)(F)F,1.63% [at 35.3 µM],
CCCC1C(CC)=CC(CC)=CN1c1ccccc1 (stereo not given),,13.8 µM (active)
CC(=N\O)/C(C)=N/O,-17.5%,
CCCCCCOC(=O)CCCCCCCC(=O)OCCCCCC,0.674%,
CCCCOC(=O)CCS,13.6%,
CCCCC(CC)COC(=O)COc1ccc(Cl)cc1C (stereo not given),23.4%,
O=C(Nc1ccc([N+](=O)[O-])cc1)Nc1ccc([N+](=O)[O-])cc1,,8.49 µM (active)
C[C@@H]1C[C@H]2[C@@H]3CCC4=CC(=O)C=C[C@]4(C)[C@@]3(F)[C@@H](O)C[C@]2(C)[C@H]1C(=O)CO,-9.4% [at 35.3 µM],
CCCCC(CC)CNCC(CC)CCCC (stereo not given),1.24%,
CN(C)CCOC1=Cc2ccccc2Sc2ccc(Cl)cc21,-13.1% [at 35.3 µM],
[O]=[Bi],5.04% [at 6.97 µM],
COc1cc2c(cc1OC)-c1cc(=Nc3c(C)cc(C)cc3C)n(C)c(=O)n1CC2,-31.8% [at 35.3 µM],
CO[C@H]1O[C@H](CO)[C@@H](O)[C@H](O)[C@H]1O,9.19%,
C=C(C)C(=O)OCCOC(=O)CC(C)=O,0.275%,
O=C(O)c1ccccc1NCCc1ccccc1,-0.247% [at 35.3 µM],
COc1ccc(CCC(=O)c2c(O)cc(O[C@@H]3O[C@H](CO)[C@@H](O)[C@H](O)[C@H]3O[C@@H]3O[C@@H](C)[C@H](O)[C@@H](O)[C@H]3O)cc2O)cc1O,5.39%,
O=C(/C=C/c1ccccc1)OCCCc1ccccc1,-1.09%,
Nc1ccc(C(=O)OCCCOC(=O)c2ccc(N)cc2)cc1,,43.6 µM (active)
